Measured values as given in the supplement of paper PMC11018630.
Counter-ions that a name gives are not always drawn. ± gives the standard deviation of the averaged measurements. Whole data set: some 1,100 compounds, median “day of extracellular matrix detachment from plate” near 16, cut for the lowest 2% near 10. This is one part of a sample in which the lowest values are shown more often than they occur.

What follows are compounds tested on RDEB dermal fibroblasts EB71 (assay: day of extracellular matrix detachment from plate (days); higher = delayed detachment (less fibrotic matrix)). Conditions: compound concentration: 10 uM.

Compound | day of extracellular matrix detachment from plate
O[C@H]1[C@H](O)[C@@H](O)[C@H](O)[C@@H](O)[C@H]1O [i-Inositol] | 13
CS(=O)(=O)c1ccc(C(=O)Nc2ccc(Cl)c(-c3ccccn3)c2)c(Cl)c1 [Vismodegib (GDC-0449)] | 14.3 ± 1.1
COc1cccc(-c2ccc(NC(=O)C3=C(C(=O)O)CCC3)c(F)c2)c1 [Vidofludimus] | 16.3 ± 1.1
CCOc1cc([C@@H](CS(C)(=O)=O)N2C(=O)c3cccc(NC(C)=O)c3C2=O)ccc1OC | 12.7 ± 2.9
O=C1CC[C@@H](C(=O)N2CSC[C@H]2C(=O)O)N1 [Pidotimod] | 15.3 ± 2.3
CC(C)NCC(O)c1ccc(O)c(O)c1 (configuration not stated) [Isoprenaline HCl] | 11 ± 1.7
CNC[C@H](O)c1ccc(O)c(O)c1 [Epinephrine HCl] | 16.3 ± 4
CNC[C@@H](O)c1ccc(O)c(O)c1 [L-Adrenaline] | 10 ± 1.7
CNC[C@H](O)c1cccc(O)c1 [Phenylephrine HCl] | 12
NC[C@H](O)c1ccc(O)c(O)c1 [Noradrenaline bitartrate monohydrate] | 16.7 ± 2.3
CC(C)(C)NCC(O)c1ccc(O)c(CO)c1 (configuration not stated) [Salbutamol Sulfate] | 19
CNC[C@H](O)c1ccc(O)c(O)c1 [Epinephrine Bitartrate] | 9
O=C(/C=C/C=C/c1ccc2c(c1)OCO2)N1CCCCC1 [Piperine] | 11 ± 1.7
Cc1ccsc1C(=CCCN1CCC[C@@H](C(=O)O)C1)c1sccc1C [Tiagabine] | 17
Cc1ccsc1C(=CCCN1CCC[C@@H](C(=O)O)C1)c1sccc1C [Tiagabine hydrochloride] | 17.2 ± 2
Cc1c(-c2ccnn2C)cc(C(=O)NCc2ccc(S(C)(=O)=O)cn2)c(=O)n1-c1cccc(C(F)(F)F)c1 [Alvelestat (AZD9668)] | 13.7 ± 1.1
CCCNS(=O)(=O)Nc1ncnc(OCCOc2ncc(Br)cn2)c1-c1ccc(Br)cc1 [Macitentan] | 9.67 ± 1.1
O=C(O)c1cc(=O)c2ccccc2o1 [Chromocarb] | 13
OCC(O)CN1CCN(c2ccccc2)CC1 (configuration not stated) [Dropropizine] | 15
C=C1CC[C@H](O)C/C1=C/C=C1\CCC[C@]2(C)[C@@H]([C@H](C)/C=C/[C@H](C)C(C)C)CC[C@@H]12 [Vitamin D2] | 18
CC(=O)/N=c1/sc(S(N)(=O)=O)nn1C [Methazolamide] | 18
O=C1C(O)=C([C@H]2CC[C@H](c3ccc(Cl)cc3)CC2)C(=O)c2ccccc21 [Atovaquone] | 18
CC[C@H](Nc1ncnc2[nH]cnc12)c1nc2cccc(F)c2c(=O)n1-c1ccccc1 [CAL-101 (Idelalisib, GS-1101)] | 22.3 ± 1.1
O=C([O-])C(O)[C@H](O)[C@@H](O)[C@H](O)[C@H](O)CO.O=C([O-])C(O)[C@H](O)[C@@H](O)[C@H](O)[C@H](O)CO.[Ca+2] (some centres not stated) [Calcium Gluceptate] | 18
S=c1[nH]cnc2nc[nH]c12 [Mercaptopurine (6-MP)] | 15 ± 1.7
O=c1[nH]c(=O)n([C@H]2C[C@H](O)[C@@H](CO)O2)cc1I [Idoxuridine] | 23
COc1cc(OC)c(C(=O)CCCN2CCCC2)c(OC)c1 [Buflomedil HCl] | 20 ± 1.7
